Among all 390,000 compounds or so, about 4,700 (1.2%) were called active. About 4% were inconclusive and are not listed. Many of the other results were omitted from the sample, so actives are more common in it than they were. Values without a mark were called inactive. The call rests on the fitted dose curve; in most records, active means well fitted inhibition curve with a large enough effect; inconclusive means small, poorly fitted or top-dose-only effect, or another doubt; inactive means no such curve, though single readings can be large or run the other way.
These molecules were tested against DNA polymerase eta (Homo sapiens) (UniProt Q9Y253) (assay: qHTS for Inhibitors of Polymerase Eta). Conditions: recombinant Pol eta, fluorescent DNA replication assay; series mostly up to 114 µM; activity change, negative = inhibition: at the top concentration.
Text: The Y-family of DNA polymerases, such as Pol eta, are specifically involved in DNA repair. Pol eta copies undamaged DNA with a lower fidelity than other DNA-directed polymerases. However, it accurately replicates UV-damaged DNA; when thymine dimers are present, this polymerase inserts the complementary nucleotides in the newly synthesized DNA, thereby bypassing the lesion and suppressing the mutagenic effect of UV-induced DNA damage. […] Thus, while pol eta's (and most likely iota's) normal function is to protect humans against the deleterious consequences of DNA damage, under certain conditions they can have deleterious effects on human health. As a consequence, we propose to utilize a high throughput replication assay to identify small molecule inhibitors of pol eta. In a collaboration between the National Institute of Child Health & Human Development (NICHD) and NIH Chemical Genomics Center, a high-throughput, fluorescent screen was developed to screen the NIH Molecular Libraries Small Molecule Repository (MLSMR). This screen is used to identify inhibitors of pol eta. NIH Chemical Genomics Center [NCGC] NIH Molecular Libraries Probe Centers Network [MLPCN] MLPCN Grant: MH090825 Assay Submitter (PI): Roger Woodgate, NICHD)
Three microliters of reagents (buffer in column 3 and 4 as negative control and 10 nM Pol eta in columns 1, 2, and 5-48) were dispensed into a 1,536-well black solid-bottomed plate. Compounds (23 nL) were transferred via Kalypsys pin tool equipped with 1536-pin array. The plates were then incubated for 15 min at room temperature, and 1 µL substrate (50 nM final concentration) was added to start the reaction and kinetically read twice at 0 min and 10 min on the Viewlux reader
On the % scale 0 is the no-effect control and ±100 the full control effect; potency means the concentration at half of the fitted maximal effect.

Chain of DNA polymerase eta (Homo sapiens) (Q9Y253 whole entry, looked up): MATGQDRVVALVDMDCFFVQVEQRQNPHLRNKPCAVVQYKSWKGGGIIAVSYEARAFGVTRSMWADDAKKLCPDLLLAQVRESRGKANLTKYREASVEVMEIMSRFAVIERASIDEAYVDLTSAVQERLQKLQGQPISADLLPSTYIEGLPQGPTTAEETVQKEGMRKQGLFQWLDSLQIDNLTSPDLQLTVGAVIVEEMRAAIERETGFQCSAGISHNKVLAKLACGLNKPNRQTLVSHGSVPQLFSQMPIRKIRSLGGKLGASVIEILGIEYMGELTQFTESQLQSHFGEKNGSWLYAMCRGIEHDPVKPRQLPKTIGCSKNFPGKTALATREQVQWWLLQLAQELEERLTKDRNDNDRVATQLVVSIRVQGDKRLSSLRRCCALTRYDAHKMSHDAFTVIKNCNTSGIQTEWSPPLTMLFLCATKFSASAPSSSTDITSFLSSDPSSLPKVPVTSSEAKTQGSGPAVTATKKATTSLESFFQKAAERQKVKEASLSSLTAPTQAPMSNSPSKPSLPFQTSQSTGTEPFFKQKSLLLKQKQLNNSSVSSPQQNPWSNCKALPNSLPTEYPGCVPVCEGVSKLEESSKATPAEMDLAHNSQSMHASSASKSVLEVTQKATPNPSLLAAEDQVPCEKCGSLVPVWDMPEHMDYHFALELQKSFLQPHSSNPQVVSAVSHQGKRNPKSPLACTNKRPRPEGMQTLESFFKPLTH

SMILES | Potency | activity change, negative = inhibition
CC(=O)c1c(O)n(C2CCCCCC2)c(=O)[nH]c1=O | – | 6.54%
C=CC12CN(C)[C@@H]3C4CO[C@H](C[C@H]41)[C@]1(C(=O)Nc4ccccc41)[C@@H]32 (stereo not given in full) | – | -3.38%
Cn1cc(C(=O)OCC(=O)N2CCCC2)c2ccccc21 | – | -7.55%
C=CCN(CC=C)C(=O)Nc1ccc(OCC)cc1 | – | -2.67%
C[C@H]1CN([C@@H](C)CO)C(=O)CCCn2nncc2CO[C@H]1CN(C)C(=O)Oc1ccccc1 | – | -7.47%
Cc1ccc(-n2c(C)cc(/C=C3\C(=O)NC(=O)N(C)C3=O)c2C)cc1C | 11.2 µM (active) | –
Cc1ccc(P(=S)(c2ccc(C)o2)N2CCOCC2)o1 | – | 0.879%
COC(=O)C(O)(c1ccc(NC(=O)c2ccco2)c(OC)c1)C(F)(F)F (stereo not given) | – | -12.3%
C[C@@H]1C[C@@H]2O[C@H]2/C=C\C=C\C(=O)Cc2c(Cl)c(O)cc(O)c2C(=O)O1 | 10 µM (active) | –
CCOC(=O)c1ncn2c1[C@@H]1CCCN1C(=O)c1cc(OC)ccc1-2 | – | -2.57% [at 57.1 µM]
COc1ccc(C(=O)CC2C(=O)N(C)C(=O)N(C)C2=O)cc1 | – | -4.75%
O=C(O)C1C2CCC(O2)C1C(=O)O (stereo not given) | – | -2.24% [at 57.1 µM]
O=C1NC(=O)N(CCc2ccc(F)cc2)C(=O)/C1=C/C=C/c1ccccc1 | 50.1 µM (active) | –
Cc1c(C(=O)O)cccc1-n1c(C)cc(/C=C2\C(=O)NC(=O)N(c3ccc4c(c3)OCO4)C2=O)c1C | 5.01 µM (active) | –
Cc1cccc(OP(=O)(Oc2cccc(C)c2)OC(c2ccccc2)C(F)(F)F)c1 (stereo not given) | – | -15%
C[C@@H]1CC[C@@]2(OC1)O[C@H]1C[C@H]3[C@@H]4CC=C5C[C@@H](O)[C@H](O)C[C@]5(C)C4CC[C@]3(C)[C@H]1[C@@H]2C (stereo not given in full) | 89.1 µM (active) | –
c1ccc2sc(N3CCNCC3)nc2c1 | – | -1.82%
O=C1NC(=O)N(Cc2ccco2)C(=O)/C1=C\c1cccn1CCOc1ccccc1 | 79.4 µM (active) | –
CCOC(=O)C1=C(C)OC(N)=C(C(=O)OC)C12C(=O)Nc1ccc(Br)cc12 (stereo not given) | – | -6.19%
COc1ccc(N2C(=O)/C(=C/c3ccco3)C(=O)NC2=S)cc1 | 1.12 µM (active) | –
CN(c1ccccc1)c1ccc([N+](=O)[O-])c2nonc12 | – | -2.95%
CCN(N=Nc1nonc1OC)c1nonc1OC | – | -12.3%
CC(C)c1ccc(OCC(=O)N2CCN(C)CC2)c(Br)c1 | – | 1.25%
c1ccc2c(c1)[I+]c1ccccc1-2 | – | 0.161% [at 57.1 µM]
CCOC(=O)C1SC2(C(F)(F)C(F)F)CC1(O)c1c(c(OC)c3occc3c1OC)O2 (stereo not given) | – | 0.0717%

SMILES | Potency | activity change, negative = inhibition
COc1ccc(-n2c(O)c(C(C)=Nc3ccc4c(c3)CCC4)c(=O)[nH]c2=O)cc1 | – | -16.7%
CN1CCN(/N=C/c2c[nH]c3ccccc23)CC1 | – | -23.5%
CC1CCCN1CCC(C(N)=O)(c1ccccc1)c1ccccc1 (stereo not given) | – | -6.87%
COc1cccc(N2C(=O)NC(=O)/C(=C\c3ccc([N+](=O)[O-])s3)C2=O)c1 | 17.8 µM (active) | –
c1cc2c(cc1C1OCC3C(c4ccc5c(c4)OCO5)OCC13)OCO2 (stereo not given) | – | -9.72%
Cc1cccc(NC(=O)OC2CN3CCC2CC3)c1 (stereo not given) | – | -12.7%
CCN1C(=O)NC(=O)C2(CCCC2)C1=O | – | -7.47%
CN(C)c1ccc(/C=C2\CC3C4CC=C5CC(O)CCC5(C)C4CCC3(C)C2=O)cc1 (stereo not given) | – | 1.76%
CCCCN1C2CCC1CC(OC(c1ccc(F)cc1)c1ccc(F)cc1)C2 (stereo not given) | – | -6.59% [at 57.1 µM]
Cc1c(Oc2cc(NN3CCCCC3)c([N+](=O)[O-])cc2[N+](=O)[O-])cccc1[N+](=O)[O-] | – | -7.33%
COc1cccc(OC)c1C(=O)NC(=S)N1C[C@H]2C[C@H](C1)c1cccc(=O)n1C2 | – | -12.9%
CN(C)/C=C(\C=[N+](C)C)c1[nH]ncc1[N+](=O)[O-] | – | -11.4%
COC(=O)C1=C(c2c(C)noc2C)C[C@@H]2CC[C@H]1N2C(=O)NCc1ccc2c(c1)OCO2 | – | -20.6%
O=C1NC(=O)N(c2ccc(F)cc2)C(=O)/C1=C/c1ccc2c(c1)CCCN2Cc1ccccc1 | 20 µM (active) | –
CCOC(=O)C(O)(c1ccc(N)c(OC)c1)C(F)(F)F (stereo not given) | – | -15.8%
CC(=O)N1CN2CN(C(C)=O)CC(C(=O)c3ccc(Br)cc3)(C2)C1 | – | -12.3%
CN1CCc2nc(SC(C(=O)O)c3ccccc3)c(C#N)c(-c3cccs3)c2C1 (stereo not given) | 31.6 µM (active) | –
CC(=O)NBr | – | 0.441% [at 57.1 µM]
Cc1cc(/C=C2/C(=O)NC(=O)N(Cc3ccco3)C2=O)c(C)n1-c1ccc(C(=O)O)cc1 | 17.8 µM (active) | –
COC(=O)C1=C(c2ccc(OCc3ccccc3)cc2)C[C@@H]2CC[C@H]1N2C(=O)NCc1ccc(Cl)cc1 | – | -23.3%
CCc1ccc(OCC(=O)N2CCN(CC(=O)Nc3ccccc3Cl)CC2)cc1 | – | -21.1%
O=C1NC(=O)N(c2ccccc2)C(=O)/C1=C/c1ccc([N+](=O)[O-])s1 | 10 µM (active) | –
O=C1NC(=O)N(Cc2ccco2)C(=O)/C1=C\c1ccc(-c2ccc(F)cc2)o1 | 25.1 µM (active) | –
Cc1ccc(CN2CCCC(C(=O)c3ccc4c(c3)OCO4)C2)cc1C (stereo not given) | – | 31.1%
CN(C)S(=O)(=O)c1cc(C(=O)N2CCC(C(=O)O)(c3ccccc3)CC2)ccc1Cl | – | -13.7%

SMILES | Potency | activity change, negative = inhibition
CCOc1ccc(-c2cc(C)n3nc(C(=O)Nc4ccc(C)c(C)c4)cc3n2)cc1 | 70.8 µM (active) | –
CCN1CCN(c2nc3c(c(=O)[nH]2)CCC3)CC1 | – | -11.4%
Nc1ccc([N+](=O)[O-])cc1 | – | -1.32%
O=C1NC(=O)C(C/C=C/c2ccccc2)C(=O)N1 | – | -5.62%
Cn1c(O)c(C=Nc2ccc3c(c2)CCC3)c(=O)n(C)c1=O | – | 5.46%
CCN(CC)C(=O)c1ccc(NC(=O)c2sccc2-c2ccccc2)cc1 | – | -7.87%
Fc1cccc(F)c1CN1CCN(Cc2c(F)cccc2F)CC1 | – | 6.32%
O=C(Nc1ccc(Cl)cc1C(=O)c1ccccc1)c1cc(Cl)cc(Cl)c1 | – | -12%
Cc1ccc(-n2c(/C=C/c3cccc(C(F)(F)F)c3)nc3ccccc3c2=O)cc1 | – | -2.12%
CC[N+](CC)(CC)CCCCCCCCCC[N+](CC)(CC)CC | – | -1.02%
Cc1ccnc(-n2c(C)cc(/C=C3\C(=O)NC(=S)N(C)C3=O)c2C)c1 | – | -22.2%
COC(=O)C1=C(c2cc3ccccc3s2)C[C@@H]2CC[C@H]1N2C(=O)NC(C)C | – | -1.91%
CC1=C(C(=O)Nc2ccccc2)S(=O)(=O)CCO1 | – | -0.941%
Cc1cc2ccccn2c1C(C[N+](=O)[O-])c1c(F)cccc1Cl (stereo not given) | – | -12.9%
CCC1(CC(C)c2ccccc2)C(=O)NC(=O)NC1=O (stereo not given) | – | 1.04%
CN1C2C=C(N(C(=O)c3ccc(Cl)cc3)c3ccccc3)CC1CC2 (stereo not given) | – | -9.96%
Cn1c(O)c(C=NCCN2CCNCC2)c(=O)n(C)c1=O | – | -5.18%
Cc1cc(C(=O)OCC(=O)Nc2c(F)cccc2F)c(C)n1C1CC1 | – | -8.46%
COC(=O)N(c1ccc(OC)cc1)P1(=S)OCCC(C)O1 (stereo not given) | – | -7.27%
O=C(CCCn1c(=O)[nH]c2cc(Cl)ccc2c1=O)N1CCC2(CC1)OCCO2 | – | -5.01%
CC1=C(C(=O)Nc2ccccc2)SCCO1 | – | -19.1%
CC(=NC1CCN(Cc2ccccc2)CC1)c1c(O)n(C)c(=O)n(C)c1=O | – | -9.48%
COc1cccc(CN2CCCC(C(=O)c3ccccc3SC)C2)c1O (stereo not given) | – | -19%
Cc1cccc(N2C(=O)NC(=O)/C(=C\c3cnn(-c4ccccc4)c3)C2=O)c1 | 20 µM (active) | –
COc1ccc(C2C=C(C)Oc3c2c(=O)oc2ccccc32)cc1OC (stereo not given) | – | 1.27%

From PubChem BioAssay AID588591 (National Center for Advancing Translational Sciences (NCATS), 2011)
